Data published in PubChem BioAssay (NCATS).
Positions of bridges follow the written chain, without caps; N, C: chain ends. Non-standard residues stand in square brackets, D forms with d. Residues, ends and D or L forms follow the SMILES beside them. ξ: configuration not given here. *: point of attachment. Octanoyl(6-Me) = CCC(C)CCCCC(=O)*; ξThr(3R) = C[C@@H](O)C(N)C(=O)O; dDab = NCC[C@@H](N)C(=O)O; Dab = NCC[C@H](N)C(=O)O

Assay: qHTS profiling of the MIPE4 collection as inhibitors of Plasmodium falciparum (HB3) proliferation (AID 743347)
Settings: P. falciparum HB3 in erythrocytes, SYBR Green DNA, 72 h; at 28.5 µM (top of the series) unless noted
Excerpt: Plasmodium falciparum is a virulent malarial parasite that kills 1-2 million people worldwide each year. Transmitted by mosquitoes, the sporozoite form of the parasite enters the blood stream to infect hepatocytes, where they become merozoites that infect red blood cells (erythrocytes). Within erythrocytes, merozoites begin a […] cycle of growth and division, after which the parasite is released to infect new red blood cells. Gametocytes, which form within erythrocytes as well, circulate in the bloodstream and are ingested by the mosquito, thereby completing the life cycle. To profile malarial isolates for differential chemical responses and to identify inhibitors of malarial growth, an assay that measures P. falciparum growth and replication within erythrocytes was employed. This assay uses a DNA binding fluorescent dye (SYBR Green) to detect parasite DNA following cell lysis. Because mature erythrocytes lack DNA, only Plasmodium-derived DNA is detected.
The SYBR Green viability assay was adapted from a method described previously (Plouffe et al., 2008). For screening 3 ul culture medium was dispensed into 1536 well black clear bottom plates (Aurora Biotechnologies) using a Multidrop Combi (Thermo Fisher Scientific Inc.), 23 nL compounds in DMSO were added by a pin tool (Kalypsys), and 5 ul of erythrocytes infected with P. falciparum (0.3% parasitemia, 2.5% hematocrit final concentration) were added. The plates were incubated at 37 C in a humidified incubator in 5% CO2 for 72 h, and 2 ul lysis buffer (20 mM Tris HCl, 10 mM EDTA, 0.16% saponin, 1.6% triton X, 10X SYBR Green I supplied as 10,000X […] by Invitrogen) was added to each well. The plates were mixed for 25 sec with gentle shaking and incubated overnight at room temperature in the dark. The following morning, fluorescence intensity at 485(14) nm excitation and 535(25) nm emission wavelengths was measured on an EnVision (Perkin Elmer) plate reader. Plate reads were normalized relative to the control inhibitor (0.29 uM artemisinin) and vehicle (DMSO) wells present on each plate and then corrected by an algorithm using vehicle-only control plates at the beginning and end of the compound plate stack.

| SMILES | growth, % of control |
| --- | --- |
| NC[C@H]1O[C@H](O[C@H]2[C@@H](O)[C@@H](O[C@H]3O[C@H](CO)[C@@H](O)[C@H](N)[C@@H]3O)[C@H](N)C[C@@H]2N)[C@H](N)C[C@H]1O | 88.3% |
| COc1cc2c(cc1O)CCC1C2CC[C@@]2(C)C1CC[C@@H]2O (stereo not given in full) | 59.7% |
| CN(C)c1ccc2cc(C(=O)N[C@@H](CCCN=C(N)CCl)C(=O)NCc3ccccc3)ccc2c1 | 9.16% |
| COc1cc(OC)c(C=CS(=O)(=O)Cc2ccc(OC)c(NCC(=O)O)c2)c(OC)c1 | 68.2% |
| COC1=C2C[C@@H](C)C[C@H](OC)[C@@H](O)[C@@H](C)C=C(C)[C@H](OC(N)=O)[C@@H](OC)C=CC=C(C)C(=O)NC(=CC1=O)C2=O | 3.98% |
| CC(C)(N)c1ccc(-c2nc3ccccc3nc2-c2ccccc2)cc1 | 18.5% |
| COc1cc(C=CC(=O)CC(=O)C=Cc2ccc(O)c(OC)c2)ccc1O | 2.99% [at 57.5 µM] |
| c1cncc(CN2CCC(n3ncc4c(N5CCOCC5)nc(-c5ccc6[nH]ccc6c5)nc43)CC2)c1 | 8.55% |
| Cc1cnc(Nc2ccc(N3CCN(C)CC3)cc2)nc1Nc1cccc(S(=O)(=O)NC(C)(C)C)c1 | 3.11% |
| CCCc1nc(C(C)(C)O)c(C(=O)O)n1Cc1ccc(-c2ccccc2-c2nn[nH]n2)cc1 | 61.6% |
| O=C(NNC(=O)c1ccc(CNS(=O)(=O)c2ccc(F)c(Cl)c2)cc1)c1ccccc1 | 588% |
| CCNC(=O)c1cc2c(-c3cc(OCCN4CCCC4)c(Cl)cc3Cl)nc(N)nc2s1 | 5.43% |
| CC(C)C[C@H](NC(=O)[C@@H](NC(=O)c1cccc(-c2ccccc2)n1)[C@@H](C)O)B(O)O | 3.76% |
| Cn1cc(C2=C(c3c4n(c5ccccc35)CCC(CN)C4)C(=O)NC2=O)c2ccccc21 (stereo not given) | 3.72% |
| O=C(CN1C(=O)C2(CCCC2)NC[C@H]1c1cc(F)cc(F)c1)Nc1ccc2c(c1)C[C@@]1(C2)C(=O)Nc2ncccc21 | 40.3% |
| CCCCCCCCCCCCc1ccc(S(=O)(=O)Nc2nncs2)cc1 | 117% |
| Oc1ccc([C@@H]2Oc3ccc(O)cc3[C@@H]3CCC[C@@H]32)cc1 | 81.1% |
| C=CC[C@@H]1C=C(C)C[C@H](C)C[C@H](OC)[C@H]2O[C@@](O)(C(=O)C(=O)N3CCCC[C@H]3C(=O)O[C@H](C(C)=C[C@@H]3CC[C@H](O)[C@H](OC)C3)[C@@H](C)[C@@H](O)CC1=O)[C@@H](C)C[C@@H]2OC | 44.7% |
| CCC(C)CCCCC(=O)N[C@@H](CCN)C(=O)NC(C(=O)N[C@H](CCN)C(=O)N[C@@H]1CCNC(=O)C([C@@H](C)O)NC(=O)[C@@H](CCN)NC(=O)[C@@H](CCN)NC(=O)[C@@H](CC(C)C)NC(=O)[C@H](Cc2ccccc2)NC(=O)[C@H](CCN)NC1=O)[C@@H](C)O (stereo partly drawn) ({Octanoyl(6-Me)}-[Dab][ξThr(3R)][dDab][dDab][Dab]F[dL][dDab][dDab][ξThr(3R)]; lactam 4-C) | 96.2% |
| COC(=O)C1C2CC3c4[nH]c5cc(OC)ccc5c4CCN3CC2CC(OC(=O)c2cc(OC)c(OC)c(OC)c2)C1OC (stereo not given) | 9.05% |

| SMILES | growth, % of control |
| --- | --- |
| CC(C)(O)CC[C@@H](O)[C@](C)(O)[C@H]1CC[C@@]2(O)C3=CC(=O)[C@@H]4C[C@@H](O)[C@@H](O)C[C@]4(C)[C@@H]3CC[C@]12C | 674% |
| CCCNS(=O)(=O)Nc1ncnc(OCCOc2ncc(Br)cn2)c1-c1ccc(Br)cc1 | 88.3% |
| CCOc1cc2c(c(F)c1OCC)C(=N)N(CC(=O)c1cc(N3CCOCC3)c(OC)c(C(C)(C)C)c1)C2 | 6.22% |
| OC[C@@H](O)[C@@H](O)[C@H](O)[C@@H](O)CO | 70.6% |
| C[C@@H](NCc1cc2ccccc2[nH]1)c1cccc2ccccc12 | 36.4% |
| O=c1ccn([C@@H]2O[C@H](CO)[C@H](O)[C@@H]2F)c(=O)[nH]1 | 645% |
| CCOC(=O)[C@H](CCc1ccccc1)N[C@@H](C)C(=O)N1[C@@H](C(=O)O)C[C@H]2CCC[C@@H]21 | 4.34% |
| Cc1cn([C@@H]2O[C@H](CO)[C@@H](O)[C@H]2F)c(=O)[nH]c1=O | 323% |
| O=C(O)C[C@H](O)C[C@H](O)C=Cc1c(C2CC2)nc2ccccc2c1-c1ccc(F)cc1 | 86.6% |
| COC(=O)[C@@H]1CC2=CC(=O)CC[C@]2(C)[C@@]23O[C@@H]2C[C@@]2(C)[C@H](CC[C@@]24CCC(=O)O4)[C@@H]13 | 49.1% |
| Cc1coc2c1C(=O)C(=O)c1c-2ccc2c(C)cccc12 | 3.19% |
| COc1ccc2cc([S+]([O-])Cc3ncc(C)c(OC)c3C)nc2c1 | 41.2% |
| N#Cc1c(NC(=O)c2cccc3ccccc23)sc2c1CCCC2 | 69.7% |
| O=C(C[C@@H]1CC=CCCC(=O)O[C@H](c2ccccc2)CNC1=O)NCc1ccc(Cl)cc1 | 54.9% |
| Cc1ccc(O)c(C(CCN(C(C)C)C(C)C)c2ccccc2)c1 (stereo not given) | 19.1% |
| C[C@](Cc1c[nH]c2ccccc12)(NC(=O)OC1C2CC3CC(C2)CC1C3)C(=O)NC[C@H](NC(=O)CCC(=O)O)c1ccccc1 (stereo not given in full) | 10.5% |
| N#CC(=C(N)Sc1ccc(N)cc1)c1ccccc1C(F)(F)F | 7.78% |
| O=C(C=CC#Cc1cccc(NS(=O)(=O)c2ccccc2)c1)NO | 4.3% |
| Cc1[nH]c(C=C2C(=O)Nc3ccccc32)c(C)c1CCC(=O)O | 27.3% |
| COc1ccc(Nc2cc(-c3cnc(N)nc3)nc(N3CCOCC3)n2)cn1 | 6.14% |
